Assay results from PubChem BioAssay (NCI).
The panel holds about 83,000 compounds, 20% with a hit somewhere; the sample as a whole holds those more often.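 Each cell line was grown in a 96-well plate and treated with one concentration of compound for 48 hours. Values below 10 were considered active.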 Values without a mark were called inactive. Calls of active or inactive are those of the source.

These compounds were tested on COLO 205 colon (assay: NCI-60 one-dose screen, 48 h (100 = growth as untreated, 0 = no growth, -100 = all killed)). Conditions: 10 µM unless noted.
Protocol: Cells are grown in 96 well plates and exposed to the test compound for 48 hours. Compounds are tested at a single concentration, which is 10^-5 M for most compounds. The reported endpoint is percent growth (GI% or GIPRCNT), where numbers from 0 - 100% represent growth inhibition, and numbers from -100% - 0 represent cell death. For example, a value of 40 represents 60% growth inhibition. A value of 0 means no net growth occurred over the course of the experiment. A value of -40 indicates 40% of cells at the beginning of the experiment died by the end of the experiment. A value of -100 means all cells are dead at the end of the experiment.
NCI-60 Human Tumor Cell Lines Screen was performed using the standard one-dose NCI protocol, which is described in more detail at https://dtp.cancer.gov/discovery_development/nci-60/default.htm.
Compounds with GIPRCNT values below 10 were considered active. Activity score was based on GIPRCNT using the following formula: […]
Score is 0 for GIPRCNT values of 100 or above, 50 for GIPRCNT values of 0, and 100 for GIPRCNT values of -100.

SMILES	growth
Cc1nnc(/N=C2\NC(=O)/C(=C/c3ccc(N(C)C)cc3)S2)s1	98.7%
COc1ccc(/C=C/C(=O)Nc2ncnc3nc[nH]c23)cc1	115%
O=C1NN(c2ccccc2)C(c2ccc3c(c2)OCO3)N2CCC[C@@H]12 (stereo not given in full)	104%
C1=CC2=CC=C3C=CC=C4C(c5nc6c7ccccc7c7ccccc7c6[nH]5)=CC(=C1)C2C34 (stereo not given)	120%
COc1ccc(-c2nc(C#N)c(NCC(c3ccc(Cl)cc3)N3CCCCC3)o2)cc1 (stereo not given)	87.6%
C#CCN(CCCOc1ccc(Cl)cc1Cl)CCCSC(=O)CCCCCN1/C(=C\C=C2/CCCC(/C=C/C3=[N+](CCCCCC(=O)[O-])c4ccccc4C3(C)C)=C2Cl)C(C)(C)c2ccccc21	32.8%
O=C1C(Cl)=C(Nc2ccc3c(c2NC2=C(Cl)C(=O)c4ccccc4C2=O)C(=O)c2ccccc2C3=O)C(=O)c2ccccc21	21.1%
Nc1cccc(C(=O)Nc2ccc3c(O)c(N=Nc4ccc(N=Nc5ccc(S(=O)(=O)O)cc5)cc4)c(S(=O)(=O)O)cc3c2)c1	121%
CCN1CCN(c2ccc(NC(=O)Nc3nc4ccc(-c5ccccc5OC)cc4s3)cc2)CC1	-73.2% (active)
O=C(N/N=C/C[C@@H]1[C@@H](/C=C/[C@@H](O)COc2cccc(Cl)c2)[C@H](O)C[C@@H]1O)c1ccncc1	113%
COc1cc2c(cc1OCCCOc1cc3c(cc1OC)C(=O)N1CC(F)(F)C[C@H]1C=N3)N=C[C@@H]1CC(F)(F)CN1C2=O	3.85% (active)
O=C(O)CCNC1CCCCC1	95.8%
COc1ccc(/C=C/C(=O)c2ccc(NC(=O)CSc3nnc(-c4ccc(OC)c(OC)c4)n3-c3ccccc3)cc2)cc1	26.7%
CCCS(=O)(=O)Nc1ccc(F)c(C(=O)c2c[nH]c3ncc(-c4ccc(OCCCC5CCCCN5)nc4)cc23)c1F (stereo not given)	2.52% (active)
N#CC1(C#N)C2=C(CCCC2)NC(c2c(F)cccc2Cl)C1(C#N)C#N (stereo not given)	91.4%
COc1cc(N=Nc2cc(S(=O)(=O)O)cc3cc(S(=O)(=O)O)cc(O)c23)c(C)cc1N=Nc1c(S(=O)(=O)O)cc2cc(Nc3ccccc3)ccc2c1O	129%
C(=C\c1cn(-c2ccccc2)nc1-c1ccccc1)/c1nnc(-c2c[nH]c3ccccc23)o1	31.8%
COc1ccc(-c2nc(C#N)c(NCC(c3ccco3)N3CCCC3)o2)cc1 (stereo not given)	19.9%
C=C(C)[C@@H]1CC[C@]2(C(=O)n3ccnc3)CC[C@]3(C)[C@H](CC[C@@H]4[C@@]5(C)CCCNC(C)(C)[C@@H]5CC[C@]43C)[C@@H]12	-69.8% (active)
N#CCNc1ccc(C(=O)O)cc1	110%

SMILES	growth
COc1ccc(N(C)c2nc(Cl)nc3ccn(C)c23)cc1	-71.1% (active)
C=C1C(=O)O[C@H]2[C@H]1CC/C(COC(=O)CCCCC(=O)OC/C1=C/CC[C@@]3(C)O[C@H]3[C@H]3OC(=O)C(=C)[C@@H]3CC1)=C\CC[C@@]1(C)O[C@@H]21	-18.9% (active)
COc1ccc2[nH]c(-c3ccccc3)c(C=C(C#N)C#N)c2c1	38.2%
N#Cc1ccc(N2Cc3cc(Cl)ccc3OC3=C2C(=O)N(Cc2ccc(F)cc2)C3=O)cc1	-73.5% (active)
Cc1cccc(C)c1Nc1nnc(-c2ccc(F)cc2)o1	100%
COC(=O)c1ccc2c(c1)n(Cc1ccc3ccccc3c1)c[n+]2Cc1ccc2ccccc2c1	3.66% (active)
CCCCOc1nc2ccc(C)cc2cc1/C=C/C(=O)/C=C/c1ccc2c(c1)OCO2	123%
C=C(C)[C@@H]1CC[C@]2(C(=O)NCCCO)CC[C@]3(C)[C@H](CC[C@@H]4[C@@]5(C)CCCNC(C)(C)[C@@H]5CC[C@]43C)[C@@H]12	-62.6% (active)
C=C1C(=O)O[C@H]2[C@H]1CC/C(COC(=O)CCCCCCC(=O)OC/C1=C/CC[C@@]3(C)O[C@H]3[C@H]3OC(=O)C(=C)[C@@H]3CC1)=C\CC[C@@]1(C)O[C@@H]21	-64.6% (active)
[2H]c1nc(Nc2ncc3cc(C(=O)N(C)C)n(C4CCCC4)c3n2)c([2H])c([2H])c1N1C([2H])([2H])C([2H])([2H])NC([2H])([2H])C1([2H])[2H]	28.1%
O=C1CCC23OC(c4ccccc4N12)C(O)C(O)C3O (stereo not given)	124%
Cc1cc(C)c(NC(=O)c2sc3nc4c(cc3c2N)CCCCCC4)c(C)c1	81.5%
COc1ccc(Cl)c([N+](=O)[O-])c1	116%
COc1ccc(C2CC(c3ccc(OC)cc3O)=NN2c2ccc(S(N)(=O)=O)cc2)cc1 (stereo not given)	29.5%
CCOCc1cc(C(C)(C)C)ccc1O	114%
[2H]c1cc2c(c([2H])c1F)/C(=C/c1[nH]c(C)c(C(=O)NCCN(CC)CC)c1C)C(=O)N2	38.3%
CCOC(=O)c1sc(/N=C2\NC(=O)/C(=C/c3ccc(N4CCN(C)CC4)cc3)S2)nc1C	109%
Cc1ccc(SC2c3ccc(C)cc3Oc3nc(N)c(C#N)c(N)c32)cc1 (stereo not given)	62.8%
O=C(CSC(=S)N1CCCCC1)Nc1ccccc1	112%
C=CCn1c(SCC(=O)Nc2ccc(C(=O)/C=C/c3cc(OC)c(OC)c(OC)c3)cc2)nnc1-c1ccc(Cl)cc1	31.9%
